Each structure is given as a SMILES string. Entries with a potency or affinity are not part of this list. The source made the active and inactive calls.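 How the source made its calls: active means CTGF level falls with dose and the fitted half-maximal dose is at most twice the top valid dose; inconclusive means flat fit with 30 to 70% drop, or a poor fit; inactive means the rest.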

The assay in a line: CTGF mRNA reduction in DLD1 cells – cell-based, DLD1 colon cancer, RT-qPCR, cherry-pick, dose response (AID 1053122). The following applies: DLD1 CTGF mRNA (YAP1 pathway), 24 h; series mostly up to 26 µM; CTGF expression fold change (lower = inhibition): at the top concentration. For orientation: Quantitative PCR measures a nucleic acid by following its amplification.
As for `O=C(Cc1ccncc1)N1CCCCN2[C@H](CO)[C@@H](c3ccc(C#Cc4ccccc4F)cc3)[C@@H]2C1`, the “CTGF expression fold change (lower = inhibition)” value is 0.409 unspecified (inactive). With `O=C(Cc1ccncc1)N1CCCCN2[C@H](C1)[C@@H](c1ccc(C#Cc3ccccc3F)cc1)[C@@H]2CO` the figure was 0.741 unspecified (inactive); with `COc1cccc(-c2ccc([C@@H]3[C@@H](CO)N4CCCCN(C(=O)Cc5ccncc5)C[C@H]34)cc2)c1`, 0.988 unspecified (inactive). With `O=C(Cc1ccncc1)N1CCCCN2[C@H](CO)[C@@H](c3ccc(C#Cc4ccccc4F)cc3)[C@H]2C1` the figure was 0.661 unspecified (inactive); with `COc1cccc(-c2ccc([C@@H]3[C@@H](CO)N4CCCCN(C(=O)Cc5ccncc5)C[C@@H]34)cc2)c1`, 0.867 unspecified (inactive); with `COc1cccc(-c2ccc([C@@H]3[C@H]4CN(C(=O)Cc5ccncc5)CCCCN4[C@H]3CO)cc2)c1`, 1.38 unspecified (inactive).

With `COc1cccc(-c2ccc([C@H]3[C@H](CO)N4CCCCN(C(=O)Cc5ccncc5)C[C@@H]34)cc2)c1`, the “CTGF expression fold change (lower = inhibition)” value is 0.94 unspecified (inactive). In the case of `COc1cccc(-c2ccc([C@H]3[C@@H](CO)N4CCCCN(C(=O)Cc5ccncc5)C[C@@H]34)cc2)c1` it was 0.966 unspecified (inactive). With `O=C(Cc1ccncc1)N1CCCCN2[C@@H](CO)[C@@H](c3ccc(C#Cc4ccccc4F)cc3)[C@@H]2C1` the figure was 0.834 unspecified [at 23.5 µM] (inactive); with `O=C(Cc1ccncc1)N1CCCCN2[C@H](CO)[C@H](c3ccc(C#Cc4ccccc4F)cc3)[C@H]2C1`, 1.23 unspecified (inactive); with `COc1cccc(-c2ccc([C@H]3[C@@H](CO)N4CCCCN(C(=O)Cc5ccncc5)C[C@H]34)cc2)c1`, 1.61 unspecified (inactive). With `COc1cccc(-c2ccc([C@@H]3[C@H](CO)N4CCCCN(C(=O)Cc5ccncc5)C[C@@H]34)cc2)c1` the figure was 0.779 unspecified (inactive).

(Values after PubChem BioAssay AID1053122 (Broad Institute, 2014).)
